Most compounds without a hit are left out; they make up all but 4.7% or so of the library.
D1 PAM: human D1 dopamine receptor positive modulation | P21728 | HEK293 TREx D1 cells, calcium flux, dopamine EC20 potentiation | potentiation, % at 10 µM | hit rate 0.036% among 360,000 | AID 504651; in the data active = potentiation above about 30%; also: 0% is about no effect
D1 ag: activates the human D1 dopamine receptor | P21728 | HEK293 T-REx D1 cells, calcium flux, agonist mode | activation, % at 2 µM | hit rate 1% among 360,000 | AID 504660; also: 0% is about no effect
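Agonism was scored from calcium flux recorded over 180 s (1 read/s) after pintool compound addition, following a 10-cycle baseline. Cells were inducible force-coupled HEK293 TREx D1, plated overnight at 30 C and loaded with no-wash calcium dye.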
TRHR agonist: activates the human TRH receptor; P34981; TRHR cells, calcium flux fluo-8, FDSS agonist mode; activation, % at 2 µM; hit rate 0.18% among 360,000; AID 493084; also: 0% is about no effect
Target sequence (P34981 whole entry, looked up): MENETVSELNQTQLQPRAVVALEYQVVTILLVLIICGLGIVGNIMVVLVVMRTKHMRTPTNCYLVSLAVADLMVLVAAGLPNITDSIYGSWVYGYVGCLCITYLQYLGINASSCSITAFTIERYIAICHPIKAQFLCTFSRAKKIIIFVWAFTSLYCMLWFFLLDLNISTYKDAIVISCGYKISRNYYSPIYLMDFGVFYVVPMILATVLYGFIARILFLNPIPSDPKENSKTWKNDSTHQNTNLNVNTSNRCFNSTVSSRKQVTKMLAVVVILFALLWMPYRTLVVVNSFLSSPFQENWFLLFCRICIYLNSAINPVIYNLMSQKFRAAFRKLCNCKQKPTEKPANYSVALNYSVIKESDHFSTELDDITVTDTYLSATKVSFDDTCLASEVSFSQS
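Fluo-8-loaded TRHR cells; 10 s baseline, compound added, kinetic Ca2+ fluorescence read 1/s, agonist mode.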
D1 antag: antagonists of human D1 dopamine receptor; activity change, negative = inhibition, % at 10 µM; HEK293 TREx D1 cells, calcium flux, dopamine EC80; active compounds read low; hit rate 3.2% among 360,000; P21728; in the data active = activity change below about -30%; also: % is scaled to controls: 0 for no effect and ±100 for the full control effect
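Kinetic fluorescence of a calcium dye serves as the read-out. D1-expressing Hek293 Trex cells, induced overnight at 30 C, are exposed to compound for 180 s before an EC80 dopamine addition, then read 180 s further.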
TRHR PAM: allosterically enhances the human TRH receptor; P34981; TRHR cells, fluo-8 calcium fluorescence, EC20 TRH enhancement; AID 493056; enhancement, % at 2 µM; hit rate 0.66% among 360,000; in the data active = enhancement above about 30%; also: 0% is about no effect
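TRHR-expressing cells loaded with fluo-8 calcium dye were read kinetically (ex 480/em 530) during compound addition, then stimulated with an EC20 of TRH (10 nM final). Enhancement of the Gq-mediated intracellular calcium response was scored.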
Starred values were filed as active, the others as inactive; · = not tested or not shown. Rule as the data show it, unless noted: active = activation above about 30%; inactive = the rest.

SMILES | D1 PAM | D1 ag | TRHR agonist | D1 antag | TRHR PAM
CN(C)S(=O)(=O)c1cccc(NC(=O)COC(=O)CCC(=O)c2cccs2)c1 | -1.4 | 4.9 | 0.4 | -34.4* | 4.0
Cc1ccnc(N/C=C(/NC(=O)c2ccccc2)C(=O)N/N=C\c2ccc(F)cc2)n1 | -7.2 | 0.5 | -0.5 | -36.6* | 0.0
CCCCOc1ccc(CSc2nc(C)[nH]c2[N+](=O)[O-])cc1[N+](=O)[O-] | -7.1 | 11.9 | 0.1 | -31.0* | 1.3
C=C1Cn2c(nnc2-c2ccc(Cl)cc2)S1 | -9.7 | 1.0 | -1.7 | -61.1* | -8.2
CC(=O)Nc1nonc1-c1nnc(SCC(=O)Nc2ccccc2Cl)n1C | 0.6 | -2.2 | -1.5 | 6.6 | 28.9
N#Cc1nc(COc2ccc(F)cc2)oc1N1CCC(Cc2ccccc2)CC1 | 1.6 | 48.3* | -0.3 | 0.5 | 2.5
COc1ccc(NC(=O)/C(C#N)=C\c2cc(C)n(-c3ccc(Oc4ccc([N+](=O)[O-])cn4)cc3)c2C)cc1 | 3.5 | 2.5 | 0.9 | 9.0 | -17.5
Cc1nn(CCc2nn[nH]n2)c2nc(C(F)(F)F)cc(C(F)(F)F)c12 | -3.9 | 5.7 | 2.9 | -4.1 | -14.7
C/C(=N\Nc1ccc(S(=O)(=O)Nc2ccccc2)cc1[N+](=O)[O-])c1ccncc1 | -3.9 | 0.6 | 0.2 | -32.1* | 0.9
CSc1nsc(/C=C/Nc2ccc(Cl)cc2)c1C#N | -5.5 | 5.6 | 1.0 | -5.8 | -2.5
CCNc1nc(CN2CCCCC2)nc2scc(-c3ccccc3)c12 | -7.8 | 2.7 | -0.1 | -37.6* | 3.7
COc1ccc(-c2cc(C(F)(F)F)nc(NCc3ccccc3)n2)cc1 | 2.9 | 30.9* | 2.6 | -0.4 | -0.6
CCOc1ccc(Cl)cc1CNCCCSc1nc(C)cc(C)n1 | -6.7 | 21.0 | -1.8 | -38.3* | -7.5
COc1ccc(CNC(=O)C2CCN(Cc3nc(-c4ccc(Cl)cc4)oc3C)CC2)cc1 | 0.6 | 5.8 | 0.1 | 4.8 | 4.5
COc1cc(C(c2nnnn2C2CCCC2)N2CCc3ccccc3C2)ccc1O (stereo not given) | -0.9 | -0.3 | -0.2 | 2.5 | 3.1
CC(NC(=O)CSc1n[nH]c(N)n1)c1ccccc1 (stereo not given) | · | 19.8 | 0.6 | 4.4 | -5.7
COC(=O)C1=C(C)NC(C)=C(C(=O)OCCN(C)Cc2ccccc2)C1c1cccc([N+](=O)[O-])c1 (stereo not given) | -5.3 | 0.3 | -0.6 | -34.7* | -1.0
CCN(C(=S)NCc1ccccc1)c1ccccc1 | -1.4 | 2.9 | 0.4 | -7.2 | -5.1
O=C(COC(=O)c1ccc([N+](=O)[O-])o1)Nc1cccc(S(=O)(=O)N2CCCCC2)c1 | -8.3 | 9.5 | 1.7 | -30.8* | 1.7
COc1ccc(C(=O)NC2CC3CCCC(C2)N3Cc2ccccc2)cc1 (stereo not given) | -12.3 | 1.9 | 0.1 | -48.8* | 4.1
CN(C)S(=O)(=O)c1ccc2c(c1)/C(=C/c1cc3c([nH]1)CCCC3)C(=O)N2 | -0.1 | 171.2* | 68.8* | -27.6 | -2.1
O=C1Nc2ccc(Br)cc2C12NNc1ccccc1O2 (stereo not given) | -4.5 | 32.9* | 7.3 | -14.3 | -2.4
O=C(NCCCN1CCN(c2cccc(Cl)c2)CC1)c1sc2ncccc2c1-n1cccc1 | -4.5 | 1.9 | -0.1 | -35.0* | -4.2
CCCOc1ccc(OC(=O)c2ccc(Br)o2)cc1 | -7.6 | 94.2* | -0.1 | -42.6* | 5.4
CC(C)CNc1nc(NC(C)(C)C)nc(Oc2ccc(=O)n(-c3ccccc3)n2)n1 | 0.7 | -0.2 | -1.2 | 15.6 | 2.8
SMILES | D1 PAM | D1 ag | TRHR agonist | D1 antag | TRHR PAM
CN(c1ccc(C(=O)Nc2cccnc2)cc1)S(=O)(=O)c1ccccc1 | -2.9 | -0.4 | 0.3 | -5.9 | 6.0
Cc1ccc2nc(N(Cc3cccnc3)C(=O)CCOc3ccccc3)sc2c1 | -3.0 | 9.7 | 0.4 | · | 4.0
Cc1cccc(-c2nc3scc(CCNS(=O)(=O)c4ccc(F)c(C(F)(F)F)c4)n3n2)c1 | -0.1 | -0.8 | 0.7 | · | -3.1
COc1ccccc1OCCNC(=O)c1cccc(S(=O)(=O)N2CCN(C)CC2)c1 | 5.0 | 1.3 | -0.1 | 6.0 | 1.3
COc1ccc(CNC(=O)CSc2ncc3c(n2)-c2cc(Cl)ccc2N(Cc2ccccc2)S3(=O)=O)cc1 | -7.8 | 5.6 | 0.2 | -42.8* | 4.4
CCC12CN3CC(C)(CN(C1)C3c1c(C)[nH]c3ccccc13)C2=O (stereo not given) | -0.5 | 3.6 | 2.8 | -2.9 | -2.6
CC1(C)Cc2c(sc(NC(=O)c3ccc(C(=O)c4ccccc4)cc3)c2C(N)=O)C(C)(C)N1 | -9.1 | 111.8* | 3.2 | 2.9 | 9.0
CCOC(=O)c1c(C)[nH]c(C)c1S(=O)(=O)N1CCCC(C(=O)NCc2ccc(Cl)cc2)C1 (stereo not given) | 2.5 | 3.8 | -0.5 | -30.9* | 16.4
COc1ccccc1C(=O)Nc1ccc2c(c1)C(=O)NC2=O | -0.6 | 0.1 | -1.2 | -0.5 | 4.3
CC(=O)c1c(C)[nH]c(C(=O)COc2cc(C)ccc2C(C)C)c1C | -14.9 | 18.8 | -0.2 | -36.3* | -4.0
Cc1ccc2onc(CNC(=O)N(C)Cc3ccccc3)c2c1 | 1.4 | 1.6 | -0.2 | 9.2 | -5.7
CCCc1ccc(C(C)NC(=S)NC2CCCCC2)cc1 (stereo not given) | 0.4 | 36.5* | 3.1 | -5.5 | -4.8
O=[N+]([O-])c1cccc(S(=O)(=O)Nc2nc3ccccc3nc2Nc2cccc(S(=O)(=O)N3CCCCC3)c2)c1 | -5.6 | 19.9 | 1.3 | -31.6* | -19.7
COc1ccc(NC(=O)c2sc3nc[nH]c(=O)c3c2C)cc1OC | -1.4 | 1.7 | 0.0 | -5.7 | -2.5
CCOC(=O)c1ccccc1NC(=O)c1cc2c(s1)-c1ccccc1SC2 | 0.5 | 3.2 | 0.5 | -45.1* | -4.3
Cc1ccc(CNc2nc(-c3ccco3)nn2S(C)(=O)=O)cc1 | -2.4 | 5.5 | -1.3 | -27.4 | 15.8
COc1ccc(C(=O)NC2CC3CCCC(C2)N3Cc2ccccc2)c(OC)c1 (stereo not given) | -4.7 | 2.1 | 0.0 | -13.5 | -5.7
O=C1CC(c2ccc(Cl)c([N+](=O)[O-])c2)c2ccc3ccccc3c2N1 (stereo not given) | 1.3 | 6.4 | -2.6 | 6.2 | 37.3*
CCC1C/C(=C\c2cc(OC)c(OC)cc2OC)C(=O)/C(=C/c2cc(OC)c(OC)cc2OC)C1 (stereo not given) | -11.2 | 22.3 | 4.3 | 2.1 | 5.2
CCN(CC)S(=O)(=O)c1ccc(C(=O)Nc2nnc(C(C)C)s2)cc1 | -12.0 | 2.0 | -0.2 | -39.8* | 0.8
O=C(CCNC(=O)c1ccc(Br)cc1)NCc1cccnc1 | 0.3 | 0.1 | 0.0 | 8.2 | -2.8
Cc1ccc(C(=O)NCCC2=CCCCC2)cc1S(=O)(=O)N1CCCCC1 | -1.8 | 14.7 | -0.1 | -7.9 | 4.0
COc1ccc(C(=O)COC(=O)C(C(C)C)N2C(=O)C3C4C=CC(C4)C3C2=O)cc1 (stereo not given) | 2.3 | 3.1 | 0.4 | -58.8* | -2.3
Cc1ccc(NC(=O)CCC(=O)N2CCSc3ccccc32)cc1Cl | -2.5 | 1.1 | 0.4 | -2.7 | 9.0
CCOc1ccc(/C=C(\C#N)C(=O)c2c(C)[nH]c3ccccc23)cc1OC | -3.4 | 2.7 | 1.0 | 16.4 | 36.4*

Screening data (PubChem)
